From PubChem BioAssay (NCI)
About 83,000 compounds went through this panel and 20% of them were active in at least one assay; those are over-represented in the sample as a whole.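 For each line, cells grew in 96-well plates with the test compound present at a single concentration for 48 hours.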 Values without a mark were called inactive. Calls of active or inactive are those of the source. How the source made its calls: active means growth percent below 10; inactive means the rest.

Assays:
Experiment in all cases: NCI-60 one-dose screen, 48 h (100 = growth as untreated, 0 = no growth, -100 = all killed)
[1] = system: HCT-15 colon; details: 10 µM unless noted
[2] = system: HT29 colon; details: 10 µM unless noted
[3] = system: SNB-75 CNS; details: 10 µM unless noted
[4] = system: SNB-19 CNS; details: 10 µM unless noted
[5] = system: U251 CNS; details: 10 µM unless noted
[6] = system: PC-3 prostate; details: 10 µM unless noted
[7] = system: LOX IMVI melanoma; details: 10 µM unless noted
[8] = system: SK-MEL-28 melanoma; details: 10 µM unless noted
[9] = system: SK-MEL-2 melanoma; details: 10 µM unless noted
[10] = system: EKVX NSCLC; details: 10 µM unless noted
[11] = system: SN12C renal; details: 10 µM unless noted
[12] = system: UO-31 renal; details: 10 µM unless noted
[13] = system: TK-10 renal; details: 10 µM unless noted
[14] = system: ACHN renal; details: 10 µM unless noted
[15] = system: A498 renal; details: 10 µM
[16] = system: HL-60(TB) leukemia; details: 10 µM unless noted
[17] = system: CCRF-CEM leukemia; details: 10 µM unless noted
[18] = system: UACC-62 melanoma; details: 10 µM unless noted
[19] = system: CAKI-1 renal; details: 10 µM unless noted
[20] = system: SK-MEL-5 melanoma; details: 10 µM unless noted

CC1=C(CNO)C2=C(C)C3(CC3)[C@@](C)(O)C(=O)C2=C1
growth [1]: 12.1%
growth [2]: 41.4%
growth [3]: -58.8% (active)
growth [4]: 4.3% (active)
growth [5]: -13.6% (active)
growth [6]: 5.59% (active)
growth [7]: 52.8%
growth [8]: 50.2%
growth [9]: -44.4% (active)
growth [10]: 9.85% (active)
growth [11]: 18.7%
growth [12]: -57.7% (active)
growth [13]: -0.334% (active)
growth [14]: -48.3% (active)
growth [15]: -70.9% (active)
growth [16]: 8.14% (active)
growth [17]: 73.9%

CCC1CC(O)c2c(O)c3c(c(O)c2C1O)C(=O)c1cccc(O)c1C3=O (stereo not drawn) (tested in a mixture with another compound)
growth [1]: -20.2% (active)
growth [2]: -24.6% (active)
growth [3]: -93.5% (active)
growth [4]: -16.4% (active)
growth [5]: -12.2% (active)
growth [6]: -33.4% (active)
growth [18]: -71.7% (active)
growth [7]: -28.1% (active)
growth [9]: -63% (active)
growth [10]: -4.25% (active)
growth [11]: 0.851% (active)
growth [12]: -32.9% (active)
growth [13]: -13.7% (active)
growth [14]: -18.1% (active)
growth [19]: 0.243% (active)
growth [16]: -45.5% (active)
growth [17]: -21.5% (active)

O=C(CC1(O)C(=O)N(Cc2ccccc2)c2ccc(Cl)cc21)c1ccc(C(=O)NCC2CCC3(CC2)OOC2(CCCCC2)OO3)cc1 (stereo not drawn)
growth [1]: -14.1% (active)
growth [2]: -69.7% (active)
growth [3]: -61.7% (active)
growth [4]: 30.9%
growth [5]: -81.8% (active)
growth [6]: -54.3% (active)
growth [18]: 53%
growth [7]: -78.5% (active)
growth [9]: 2.93% (active)
growth [10]: -71.1% (active)
growth [11]: -58.1% (active)
growth [12]: -74.2% (active)
growth [13]: -91.5% (active)
growth [14]: -83.9% (active)
growth [19]: -94.3% (active)
growth [15]: -91% (active)
growth [16]: -62.7% (active)
growth [17]: -42.7% (active)

CC(=O)O[C@H]1C(=O)[C@@]2(C)[C@H]([C@H](OC(=O)c3ccccc3)[C@]3(O)C[C@H](OC(=O)[C@H](OC(=O)OC[C@H]4COC(C)(C)O4)[C@@H](NC(=O)c4ccccc4)c4ccccc4)C(C)=C1C3(C)C)[C@]1(OC(C)=O)CO[C@@H]1C[C@@H]2O
growth [1]: 5.28% (active)
growth [2]: 2.46% (active)
growth [3]: -20.5% (active)
growth [4]: 11.9%
growth [5]: 15.9%
growth [6]: 21%
growth [18]: 21.7%
growth [9]: 14.3%
growth [10]: 27.1%
growth [11]: 22.5%
growth [12]: 33.8%
growth [13]: 25.6%
growth [14]: 34.5%
growth [19]: 20.7%
growth [15]: 21.1%
growth [16]: 3.13% (active)
growth [17]: 17%

O=C1C=C(N2C3C4CCC(C4)C32)C(=O)C=C1c1ccccc1 (stereo not drawn)
growth [1]: 82.7%
growth [2]: 108%
growth [3]: 65.4%
growth [4]: 91.4%
growth [6]: 81.7%
growth [20]: 95.9%
growth [18]: 80.6%
growth [7]: 89.9%
growth [8]: 91.7%
growth [9]: 87.8%
growth [11]: 93.8%
growth [12]: 90.8%
growth [13]: 142%
growth [14]: 73.4%
growth [19]: 58%
growth [15]: 49.3%
growth [16]: 44.8%
growth [17]: 0.362% (active)

Cn1cc(-c2csc(-c3cn(CCN4CCOCC4)c4ccc(F)cc34)n2)c2cccnc21
growth [1]: 19.6%
growth [2]: 40.1%
growth [3]: 51.1%
growth [4]: 49.2%
growth [5]: 36.9%
growth [6]: 1.07% (active)
growth [7]: 27.9%
growth [8]: 40.5%
growth [9]: 15.8%
growth [10]: 37.5%
growth [11]: 61.4%
growth [12]: 11%
growth [13]: 55.7%
growth [15]: 68.1%
growth [16]: 1.01% (active)
growth [17]: 12.4%

COC(=O)CCC1=C(C)c2cc3[n-]c(cc4nc(cc5[n-]c(cc1n2)c(CCC(=O)OC)c5C)C=C4C)cc3C.[Cd+2]
growth [1]: 35.5%
growth [2]: 28.8%
growth [4]: 73.9%
growth [5]: 61%
growth [6]: 33.9%
growth [20]: -7.46% (active)
growth [18]: 24.1%
growth [7]: 44.3%
growth [8]: 68.8%
growth [9]: 32.4%
growth [10]: 62.2%
growth [12]: 71.7%
growth [13]: 33.4%
growth [14]: 67.9%
growth [19]: 63.3%
growth [15]: 34.4%

O=C1C2CC=CCC2C(=O)N1SC(Cl)(Cl)Cl (stereo not drawn)
growth [1]: 67.3%
growth [3]: 104%
growth [4]: 91.5%
growth [5]: 98.8%
growth [6]: 81.9%
growth [20]: 94.1%
growth [18]: 93.6%
growth [7]: 78.6%
growth [8]: 132%
growth [9]: 122%
growth [10]: 121%
growth [11]: 97.4%
growth [12]: 4.07% (active)
growth [13]: 115%
growth [14]: 72.3%
growth [19]: 72.8%
growth [15]: 139%
growth [16]: 46.2%
growth [17]: 21.6%

COc1ccc(NC([Se])=NC23CC4CC(CC(C4)C2)C3)cc1
growth [1]: 9.68% (active)
growth [2]: 5.56% (active)
growth [4]: 15.7%
growth [5]: -31% (active)
growth [6]: 7.99% (active)
growth [20]: -85.5% (active)
growth [18]: -24.3% (active)
growth [7]: 3.59% (active)
growth [8]: 13.2%
growth [9]: -8.11% (active)
growth [10]: -14.3% (active)
growth [11]: 4.39% (active)
growth [12]: -27.3% (active)
growth [13]: -40.9% (active)
growth [14]: 0.201% (active)
growth [19]: -31% (active)
growth [16]: -11.8% (active)
growth [17]: 5.94% (active)

O=C(CCCCCNC1=CC(=O)c2ccccc2C1=O)NCCC[Te]c1ccccc1
growth [1]: -20.1% (active)
growth [3]: -26% (active)
growth [4]: 5.42% (active)
growth [5]: -8.56% (active)
growth [6]: -0.995% (active)
growth [20]: -92.9% (active)
growth [18]: -27.7% (active)
growth [7]: -22.1% (active)
growth [8]: -42% (active)
growth [9]: 8.28% (active)
growth [10]: -31.9% (active)
growth [11]: -8.47% (active)
growth [12]: 16.9%
growth [13]: -14.8% (active)
growth [14]: -71.2% (active)
growth [19]: -55.8% (active)
growth [16]: 28.1%
growth [17]: -15.3% (active)

Cc1ccc(N2COOC3(OOC2)C2CC4CC(C2)CC3C4)cc1
growth [1]: 96.6%
growth [2]: 97.5%
growth [4]: 106%
growth [5]: 96.1%
growth [6]: 93.5%
growth [20]: 90.5%
growth [18]: 109%
growth [7]: -61.6% (active)
growth [8]: 103%
growth [9]: 104%
growth [10]: 93%
growth [12]: 20.7%
growth [13]: 98.7%
growth [19]: 53.7%
growth [15]: 88.4%
growth [16]: 66.6%
growth [17]: 107%

O=C(N/N=C\c1ccc(N(CCCl)CCCl)cc1Cl)c1cccnc1
growth [1]: 79.9%
growth [3]: 86.6%
growth [4]: 89%
growth [5]: 65.2%
growth [6]: 92.9%
growth [20]: 72.6%
growth [18]: -40.4% (active)
growth [7]: 87.1%
growth [8]: 98.5%
growth [9]: 27.2%
growth [10]: 103%
growth [11]: 79.2%
growth [12]: 88%
growth [13]: 6.39% (active)
growth [14]: 98.5%
growth [19]: 69.3%
growth [15]: -93.6% (active)
growth [16]: 91.8%
growth [17]: 74.8%

CCCCCCC(=O)NC1=C(N2CC2)C(=O)C(NC(=O)CCCCCC)=C(N2CC2)C1=O
growth [1]: 69%
growth [2]: 19.2%
growth [4]: 60.6%
growth [5]: 52.1%
growth [6]: 35.4%
growth [20]: 52.4%
growth [18]: 30.6%
growth [7]: 33.5%
growth [8]: 81.5%
growth [9]: 73%
growth [10]: 78.3%
growth [11]: 41.7%
growth [12]: 43.1%
growth [13]: 75.5%
growth [19]: 45.6%
growth [15]: 66.9%
growth [16]: 16.8%
growth [17]: 50.7%

CC1=C(O)[C@@](C)(CCCCC[C@H](C)CCCCc2ccc(O)cc2)OOC1=O
growth [1]: 98.3%
growth [2]: 105%
growth [4]: 101%
growth [5]: 92.8%
growth [6]: 75.4%
growth [20]: 102%
growth [18]: 79.2%
growth [7]: 69.8%
growth [8]: 114%
growth [10]: 95.4%
growth [12]: 68.8%
growth [13]: 129%
growth [14]: 97.5%
growth [19]: 80.6%
growth [15]: 119%
growth [16]: 84.4%

NC(=O)C(Br)c1ccccc1 (stereo not drawn)
growth [1]: 58%
growth [2]: 86.2%
growth [4]: 90.6%
growth [5]: 86.8%
growth [6]: 94.3%
growth [18]: 88%
growth [7]: 56.8%
growth [8]: 97.2%
growth [9]: 83.9%
growth [11]: 88.7%
growth [12]: 102%
growth [13]: 91.2%
growth [14]: 87.2%
growth [19]: -46% (active)
growth [16]: 97.7%
growth [17]: 60.6%

Clc1ccc(N2COOC3(OOC2)C2CC4CC(C2)CC3C4)cc1
growth [1]: 64%
growth [2]: 60%
growth [4]: 74.3%
growth [5]: 28.4%
growth [6]: 53.7%
growth [20]: 55.5%
growth [18]: 39.4%
growth [7]: -83.1% (active)
growth [8]: 103%
growth [9]: 87.4%
growth [10]: 64.2%
growth [11]: 66.9%
growth [12]: -92.1% (active)
growth [13]: 27.2%
growth [14]: 29.4%
growth [19]: 52.3%
growth [15]: 96.8%
growth [16]: -58% (active)
growth [17]: -50.3% (active)

Fc1cccc(NCOOC2(OOCNc3cccc(F)c3)CCCCC2)c1
growth [1]: 99.2%
growth [2]: 96%
growth [4]: 96.2%
growth [5]: 102%
growth [6]: 88.9%
growth [20]: 95.2%
growth [18]: 104%
growth [7]: -68.9% (active)
growth [8]: 109%
growth [9]: 91.7%
growth [10]: 93.8%
growth [11]: 103%
growth [12]: -58.2% (active)
growth [13]: 90.8%
growth [14]: 95%
growth [19]: 52.3%
growth [15]: 92.4%
growth [16]: 88.3%
growth [17]: 84.1%
